Results published in PubChem BioAssay (NCI).
Several values for one entry are separate records, joined by “and”; a condition that tells them apart may be missing. Identical values can stand only once. About 83,000 compounds went through this panel and 20% of them were active in at least one assay; those are over-represented in the sample as a whole.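 Plates (96-well) were seeded with cells, treated with compound at one concentration, and incubated for 48 hours before percent growth was determined.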 Activity calls are given as the source filed them. Rule for the calls: active = growth percent below 10; inactive = the rest.

Assays:
Test in all cases: NCI-60 one-dose screen, 48 h (100 = growth as untreated, 0 = no growth, -100 = all killed)
Conditions in all cases: 10 µM unless noted
EKVX NSCLC = system: EKVX NSCLC
CAKI-1 renal = system: CAKI-1 renal
SR leukemia = system: SR leukemia
OVCAR-8 ovarian = system: OVCAR-8 ovarian
OVCAR-4 ovarian = system: OVCAR-4 ovarian
IGROV1 ovarian = system: IGROV1 ovarian
SN12C renal = system: SN12C renal
UO-31 renal = system: UO-31 renal
TK-10 renal = system: TK-10 renal
ACHN renal = system: ACHN renal
A498 renal = system: A498 renal
CCRF-CEM leukemia = system: CCRF-CEM leukemia
MOLT-4 leukemia = system: MOLT-4 leukemia
RPMI-8226 leukemia = system: RPMI-8226 leukemia
OVCAR-5 ovarian = system: OVCAR-5 ovarian
SK-OV-3 ovarian = system: SK-OV-3 ovarian
OVCAR-3 ovarian = system: OVCAR-3 ovarian
HS 578T breast = system: HS 578T breast
NCI/ADR-RES ovarian = system: NCI/ADR-RES ovarian

Row | SMILES | growth (EKVX NSCLC) | growth (CAKI-1 renal) | growth (SR leukemia) | growth (OVCAR-8 ovarian) | growth (OVCAR-4 ovarian) | growth (IGROV1 ovarian) | growth (SN12C renal) | growth (UO-31 renal) | growth (TK-10 renal) | growth (ACHN renal) | growth (A498 renal) | growth (CCRF-CEM leukemia) | growth (MOLT-4 leukemia) | growth (RPMI-8226 leukemia) | growth (OVCAR-5 ovarian) | growth (SK-OV-3 ovarian) | growth (OVCAR-3 ovarian) | growth (HS 578T breast) | growth (NCI/ADR-RES ovarian)
1 | Nc1ccn(C2OC(CO)C(O)C2O)c(=O)n1 (centres undefined) | 99.2% (inactive) [middle of 4 runs] | 26.9% (inactive) and 4.29% (active) and 95.4% (inactive) | 14.8% (inactive) | 40.1% (inactive) and 97.2% (inactive) and 101% (inactive) | 99.9% (inactive) [middle of 4 runs] | 50.9% (inactive) and 10.1% (inactive) and 106% (inactive) | – | – | – | – | – | – | – | – | – | – | – | – | –
2 | CCN(CC)CCCC(CNc1ccnc2cc(Cl)ccc12)c1ccc(Cl)cc1 (centres undefined) | -3.66% (active) and 12.1% (inactive) | -64.4% (active) and -63.6% (active) | -42.9% (active) and -57.7% (active) | 7.69% (active) and 8.6% (active) | -34.9% (active) and 14.3% (inactive) | -9.56% (active) and 20.2% (inactive) | -3.18% (active) and 84.7% (inactive) | -91.5% (active) and -65.7% (active) | -76.7% (active) and 14.7% (inactive) | -80.7% (active) and 2.15% (active) | 42.3% (inactive) and -81.8% (active) | -17.5% (active) and -46.6% (active) | -18% (active) and -51.4% (active) | -7.53% (active) and -24.9% (active) | 17.5% (inactive) and 62.9% (inactive) | 28% (inactive) and 99.4% (inactive) | 43% (inactive) and 19.9% (inactive) | 21.6% (inactive) | 19.5% (inactive) and 15.9% (inactive)
3 | Cc1cc(O)c(C(C)C)cc1N | 95% (inactive) and 104% (inactive) | 107% (inactive) and 97.4% (inactive) | 97.1% (inactive) and 115% (inactive) | 99.3% (inactive) and 106% (inactive) | 84.5% (inactive) | 103% (inactive) and 114% (inactive) | 114% (inactive) | 78% (inactive) and 95.5% (inactive) | 123% (inactive) and 117% (inactive) | 93.3% (inactive) and 100% (inactive) | 92.3% (inactive) and 89.7% (inactive) | 105% (inactive) and 88.4% (inactive) | 95.2% (inactive) and 103% (inactive) | 84.3% (inactive) and 92.6% (inactive) | – | 100% (inactive) | 76.6% (inactive) and 116% (inactive) | 120% (inactive) and 99.7% (inactive) | 102% (inactive) and 98.8% (inactive)
4 | CC/C(Cl)=N\OC(=O)Nc1ccc(OC)cc1 | – | – | – | – | – | – | – | – | -100% [100 µM] (active) | – | – | – | – | – | – | – | – | – | –
5 | OC(CSc1ccccc1)CN1CCN(c2cccc(Cl)c2)CC1 (centres undefined) | 102% (inactive) and 99% (inactive) | 92.2% (inactive) and 87.9% (inactive) | 87.2% (inactive) and 102% (inactive) | 98.9% (inactive) and 101% (inactive) | 97.1% (inactive) and 107% (inactive) | 105% (inactive) and 122% (inactive) | 94.3% (inactive) and 103% (inactive) | 76% (inactive) and 75% (inactive) | 101% (inactive) and 112% (inactive) | 103% (inactive) and 101% (inactive) | 116% (inactive) and 89.9% (inactive) | 92.5% (inactive) and 98.1% (inactive) | 76.1% (inactive) and 94.9% (inactive) | 92.9% (inactive) and 97.3% (inactive) | 105% (inactive) and 96.9% (inactive) | 105% (inactive) and 107% (inactive) | 120% (inactive) and 101% (inactive) | 118% (inactive) and 88.7% (inactive) | 99.6% (inactive) and 88.7% (inactive)
6 | O=C(/C=C\c1ccnc2ccccc12)c1ccc([N+](=O)[O-])cc1 | 75.3% (inactive) | 89.8% (inactive) and 70.3% (inactive) | 6.51% (active) | 99.1% (inactive) and 73.5% (inactive) | 85.3% (inactive) and 63.1% (inactive) | 108% (inactive) and 92.9% (inactive) | 96.9% (inactive) and 86.2% (inactive) | – | 81.3% (inactive) and 86.9% (inactive) | 75.2% (inactive) and 70.6% (inactive) | 109% (inactive) and 55.2% (inactive) | 67.9% (inactive) and 28.6% (inactive) | 63.1% (inactive) and 49.3% (inactive) | 31.1% (inactive) and -26.4% (active) | 89.4% (inactive) and 96.3% (inactive) | 95% (inactive) and 89.6% (inactive) | 100% (inactive) and 87.8% (inactive) | – | 81.6% (inactive) and 67.4% (inactive)
7 | Nc1nc(SC/C=C/CCl)c2[nH]cnc2n1 | 95% (inactive) and 98.7% (inactive) | 105% (inactive) and 112% (inactive) | 77.5% (inactive) | 103% (inactive) and 97.6% (inactive) | 116% (inactive) and 100% (inactive) | – | 108% (inactive) and 111% (inactive) | 87% (inactive) and 94.3% (inactive) | 109% (inactive) and 95% (inactive) | 110% (inactive) and 101% (inactive) | 83.6% (inactive) and 91.6% (inactive) | 96.6% (inactive) | 97.1% (inactive) and 76.3% (inactive) | 100% (inactive) | 109% (inactive) and 101% (inactive) | 99.4% (inactive) and 112% (inactive) | 117% (inactive) and 120% (inactive) | – | 103% (inactive) and 106% (inactive)
8 | C[N+](C)(C)CN1C(=O)c2ccccc2C1=O | – | 94.4% (inactive) | 83.8% (inactive) | 97.4% (inactive) | 101% (inactive) | – | 100% (inactive) | 97.3% (inactive) | – | 102% (inactive) | 98.2% (inactive) | 101% (inactive) | 94.2% (inactive) | 106% (inactive) | 105% (inactive) | 98.1% (inactive) | 109% (inactive) | 103% (inactive) | 112% (inactive)
9 | O=C1c2ccccc2-c2c1c1ccccc1c(=O)n2CCO | – | – | – | – | – | – | – | – | 41.8% [100 µM] (inactive) and 3.35% [100 µM] (active) | – | – | – | – | – | – | – | – | – | –
10 | COc1ccc2c(=O)cc(-c3ccccc3)[nH]c2c1 | 48.9% (inactive) and 18.9% (inactive) | 24.6% (inactive) | 4.49% (active) | 17.5% (inactive) and 8.21% (active) | 53.1% (inactive) and 36.7% (inactive) | 33.2% (inactive) | 45.7% (inactive) and 42.7% (inactive) | 41.7% (inactive) and 8.7% (active) | 48.4% (inactive) and 63.7% (inactive) | 54.4% (inactive) and 51.9% (inactive) | 50.7% (inactive) | – | 26.9% (inactive) and 6.72% (active) | 21.8% (inactive) and 2.02% (active) | 49.4% (inactive) and 46.3% (inactive) | 5.46% (active) and 23.9% (inactive) | -47.7% (active) and -45.4% (active) | 31.5% (inactive) and 58.9% (inactive) | -12.9% (active)
11 | Cc1ccc(-c2noc(C)n2)cc1 | – | 94.5% (inactive) | 90.7% (inactive) | 101% (inactive) | 118% (inactive) | 102% (inactive) | 102% (inactive) | 84% (inactive) | 107% (inactive) | 105% (inactive) | 80.8% (inactive) | 103% (inactive) | 90.5% (inactive) | 105% (inactive) | – | 112% (inactive) | 122% (inactive) | 107% (inactive) | 108% (inactive)
